Measurements from PubChem BioAssay AID1159580 (chemical genetic matrix, 2015).
The campaign covered roughly 5,500 compounds. About 2,000 (36%) were called active. Inconclusive results (about 18%) are left out. No stated cut-off is given here; in the data, active means normalized growth mostly below about 0.91 (no sharp cut-off); inconclusive means no clear call, values can overlap the other calls; inactive means mostly above about 0.92. This is one part of the list.

Assay: chemical genetic growth profiling, strain panel (AID 1159580);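 further: tested at 20 µM; growth read once vehicle control cultures reached saturation at 30 °C; 1 = growth at the plate median or of vehicle wells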
Conditions: S. cerevisiae deletion strains, growth OD

Measured: normalized growth

O=C(Cc1cccs1)NC1C(=O)N2C(C(=O)[O-])=C(C[n+]3ccccc3)CSC12 (stereo unspecified)
inactive: locus YAL013W, strain DEP1, stronger effect = lower value 1.01 | locus YAL021C, strain ccr4, stronger effect = lower value 0.966 | locus YAL026C, strain drs2, stronger effect = lower value 0.989 | locus YAL030W, strain snc1, stronger effect = lower value 0.994 | locus YBL061C, strain skt5, stronger effect = lower value 0.995 | locus YBR009C, strain hhf1, stronger effect = lower value 0.981 | locus YBR021W, strain FUR4, stronger effect = lower value 1 | locus YBR023C, strain chs3, stronger effect = lower value 0.993 | locus YBR171W, strain sec66, stronger effect = lower value 0.975 | locus YBR229C, strain ROT2, stronger effect = lower value 0.99 | locus YBR231C, strain swc5, stronger effect = lower value 0.985 | locus YBR279W, strain paf1, stronger effect = lower value 0.996 | locus YCL011C, strain gbp2, stronger effect = lower value 0.997 | locus YCL016C, strain dcc1, stronger effect = lower value 0.991 | locus YCL029C, strain bik1, stronger effect = lower value 1 | locus YCL069W, strain vba3, stronger effect = lower value 0.991 | locus YCR088W, strain abp1, stronger effect = lower value 0.982 | locus YDL005C, strain med2, stronger effect = lower value 0.968 | locus YDL035C, strain GPR1, stronger effect = lower value 0.998 | locus YDL040C, strain nat1, stronger effect = lower value 0.983 | locus YDL074C, strain BRE1, stronger effect = lower value 1.01 | locus YDL101C, strain DUN1, stronger effect = lower value 1.02 | locus YDL134C, strain PPH21, stronger effect = lower value 1 | locus YDL185W, strain tfp1, stronger effect = lower value 0.991 | locus YDL192W, strain arf1, stronger effect = lower value 0.992 | locus YDR001C, strain nth1, stronger effect = lower value 0.996 | locus YDR069C, strain doa4, stronger effect = lower value 0.964 | locus YDR101C, strain arx1, stronger effect = lower value 1.01 | locus YDR137W, strain rgp1, stronger effect = lower value 0.988 | locus YDR159W, strain sac3, stronger effect = lower value 0.962 | locus YDR162C, strain NBP2, stronger effect = lower value 1.01 | locus YDR195W, strain ref2 1.01 | locus YDR297W, strain sur2, stronger effect = lower value 0.989 | locus YDR318W, strain mcm21, stronger effect = lower value 0.998 | locus YDR334W, strain swr1, stronger effect = lower value 0.993 | locus YDR335W, strain msn5, stronger effect = lower value 0.996 | locus YDR388W, stronger effect = lower value 0.99 | locus YDR392W, strain spt3, stronger effect = lower value 0.994 | locus YDR502C, strain sam2, stronger effect = lower value 0.985 | locus YEL003W, strain gim4, stronger effect = lower value 0.969 | locus YEL037C, strain rad23, stronger effect = lower value 1 | locus YEL061C, strain CIN8 (second series), stronger effect = lower value 1 | locus YEL061C, strain CIN8, stronger effect = lower value 1.01 | locus YER015W, strain faa2, stronger effect = lower value 0.983 | locus YER016W, strain bim1, stronger effect = lower value 0.983 | locus YER110C, stronger effect = lower value 0.992 | locus YER111C, strain swi4, stronger effect = lower value 0.96 | locus YER155C, strain BEM2 (second series), stronger effect = lower value 0.987 | locus YER155C, strain BEM2, stronger effect = lower value 1 | locus YER167W, strain BCK2, stronger effect = lower value 0.991 | locus YFR010W, strain ubp6, stronger effect = lower value 0.986 | locus YGL078C, strain dbp3, stronger effect = lower value 0.99 | locus YGL086W, strain mad1, stronger effect = lower value 0.999 | locus YGL167C, strain pmr1, stronger effect = lower value 0.985 | locus YGL173C, strain kem1, stronger effect = lower value 0.982 | locus YGL227W, strain vid30, stronger effect = lower value 0.979 | locus YGL240W, strain doc1, stronger effect = lower value 0.956 | locus YGL248W, strain PDE1, stronger effect = lower value 1.02 | locus YGL253W, strain hxk2, stronger effect = lower value 0.999 | locus YGR135W, strain pre9, stronger effect = lower value 0.978 | locus YGR252W, strain gcn5, stronger effect = lower value 0.941 | locus YHR013C, strain ard1, stronger effect = lower value 0.981 | locus YHR027C, strain rpn1, stronger effect = lower value 0.991 | locus YHR030C, strain SLT2, stronger effect = lower value 1.01 | locus YHR079C, strain IRE1 (second series), stronger effect = lower value 0.996 | locus YHR094C, strain hxt1, stronger effect = lower value 0.998 | locus YHR129C, strain ARP1, stronger effect = lower value 1.01 | locus YHR142W, strain chs7, stronger effect = lower value 0.963 | locus YHR200W, strain rpn10, stronger effect = lower value 0.994 | locus YIL066C, strain RNR3, stronger effect = lower value 1.02 | locus YIL073C, strain SPO22, stronger effect = lower value 1.09 | locus YIL125W, strain kgd1, stronger effect = lower value 0.999 | locus YIR030C, strain dcg1, stronger effect = lower value 1.01 | locus YJL092W, strain hpr5, stronger effect = lower value 0.986 | locus YJL095W, strain BCK1 (second series), stronger effect = lower value 0.961 | locus YJL095W, strain BCK1, stronger effect = lower value 1.03 | locus YJL115W, strain asf1, stronger effect = lower value 0.981 | locus YJL129C, strain trk1, stronger effect = lower value 0.99 | locus YJL134W, strain LCB3, stronger effect = lower value 1 | locus YJL154C, strain vps35, stronger effect = lower value 0.983 | locus YJL164C, strain tpk1, stronger effect = lower value 0.985 | locus YJL166W, strain qcr8, stronger effect = lower value 0.979 | locus YJL168C, strain set2, stronger effect = lower value 0.994 | locus YJL187C, strain SWE1 (second series), stronger effect = lower value 1.01 | locus YJL187C, strain SWE1, stronger effect = lower value 0.978 | locus YJR043C, strain POL32, stronger effect = lower value 1.01
